Results filed as inconclusive are left out. Calls of active or inactive are those of the source. The call rests on the fitted dose curve; in most records, active means well fitted cell-killing curve with a large enough effect in the repeat runs; inconclusive means weak or mixed curves, or effect the other way; inactive means flat fitted curve, though single readings scatter.
Experiment: qHTS RealTime-Glo MT Cell Viability Assay in HEK293 cells - 16 hour (AID 1224872); further: nearly all actives have a fitted effect of over 50% in size; on activity change, negative = cytotoxicity: top concentration of the series differs between compounds
Settings: RealTime-Glo luminescence; series mostly up to 76.8 µM; activity change, negative = cytotoxicity: at the top concentration
Source text: National Center for Advancing Translational Sciences [NCATS]
NIH Chemical Genomics Center [NCGC]
U.S. Environmental Protection Agency [EPA]
National Institutes of Environmental Health Sciences [NIEHS]
National Toxicology Program [NTP]
U.S. Food and Drug Administration [FDA]
Measure of cell viability is critical in the cell-base assay. Analysis of cell viability is necessary for the characterization of cell responses to cytotoxic drugs and environmental stress. A RealTime-Glo MT Cell Viability Assay to monitor cell viability in real time of continues cell culture during 40 hours of compound treatment was used to screen Tox21 10K library compounds in Hek293 cells. The RealTime-Glo MT Cell Viability Assay is a nonlytic, homogeneous, bioluminescent method to measure cell viability in real time using a simple, plate-based method. The assay involves adding NanoLuc luciferase and a cell-permeant prosubstrate to cells in culture. Viable cells reduce the proprietary prosubstrate to generate a substrate for NanoLuc luciferase. This substrate diffuses from cells into the surrounding culture medium, where it is rapidly used by the NanoLuc Enzyme to produce a luminescent signal. The signal correlates with the number of viable cells, making the assay well suited for cytotoxicity studies.
Tox21 Assay Protocol Summary:
The mixture of Hek293 cell suspension and reagents were dispensed at 600cells/6 ul/well in 1536-well tissue culture treated black solid bottom plates using a Multidrop dispenser. After the assay plates were incubated at a 37 C/5% CO2 incubator for 5 hours, 23 nL of compounds dissolved in DMSO, positive and negative controls was transferred to the assay plate by a pintool work station. The plates were incubated at 37 C for 40 hours. The luminescence intensity were measured at 0h, 8h, 16h, 24h, 32h and 40h time points using ViewLux plate reader during compound treatment.
On the % scale 0 is the no-effect control and ±100 the full control effect; potency means the concentration at half of the fitted maximal effect.

Row | Structure (SMILES) | activity change, negative = cytotoxicity | Potency
1 | CC(C=O)Cc1ccc(C(C)C)cc1 (stereo not given) | 13.5% (inactive) | 
2 | CC(C)CCCC(C)NCCC(C)C (stereo not given) | 10.6% [at 35.3 µM] (inactive) | 
3 | c1cc(CN2CCCCC2)cc(OCCCNc2nc3ccccc3s2)c1 |  | 9.52 µM (active)
4 | O=C(CCOCCOCCOCCOCCC(=O)Nc1c(I)cc(I)c(C(=O)O)c1I)Nc1c(I)cc(I)c(C(=O)O)c1I | 4.12% [at 35.3 µM] (inactive) | 
5 | CC(C)c1cccc(C(C)C)c1N | -0.774% (inactive) | 
6 | CCOC(=O)Cn1c(=O)sc2cccc(Cl)c21 | -19.2% (inactive) | 
7 | CC(C)COC(=O)C(C)C | 0.634% (inactive) | 
8 | CCCC=O | 2.89% (inactive) | 
9 | NC(N)=NS(=O)(=O)c1ccc(N)cc1 | -6.79% [at 35.3 µM] (inactive) | 
10 | CCCCN(CCO)CCO | 7.34% (inactive) | 
11 | CCCc1ccc(N)cc1 | -2.97% (inactive) | 
12 | O=C(O)CCNC(=O)c1ccc(N=Nc2ccc(O)c(C(=O)O)c2)cc1 | 0.716% [at 35.3 µM] (inactive) | 
13 | COC(=O)[C@H]1[C@H]2C[C@@H]3c4[nH]c5cc(OC)ccc5c4CCN3C[C@H]2C[C@@H](OC(=O)COc2ccc(OC)cc2)[C@@H]1OC | -4.7% [at 35.3 µM] (inactive) | 
14 | O=C1CC2(CCCC2)CC(=O)N1 | 3.99% [at 35.3 µM] (inactive) | 
15 | CNC(=O)c1c(I)c(NC(=O)CCCCC(=O)Nc2c(I)c(C(=O)O)c(I)c(C(=O)NC)c2I)c(I)c(C(=O)O)c1I | -2.24% [at 35.3 µM] (inactive) | 
16 | [O-][N+](=Nc1ccccc1)c1ccccc1 | -3.25% (inactive) | 
17 | COc1cccc(Br)c1 | -2.25% (inactive) | 
18 | N[C@@H](CS)C(=O)O | 14.1% (inactive) | 
19 | CO | 4.61% (inactive) | 
20 | CCCCCCCCCCCCCCC | 2.7% (inactive) | 

Row | Structure (SMILES) | activity change, negative = cytotoxicity | Potency
21 | OCCN1C[C@H](O)[C@@H](O)[C@H](O)[C@H]1CO | -2.04% [at 35.3 µM] (inactive) | 
22 | Nc1[nH]c(=O)ncc1F | 2.06% [at 35.3 µM] (inactive) | 
23 | Oc1cc(O)c2c(c1)O[C@H](c1ccc(O)c(O)c1)[C@H](O)C2 | -0.0749% [at 35.3 µM] (inactive) | 
24 | CCCC(=O)O[C@]1(C(=O)CCl)[C@@H](C)C[C@H]2[C@@H]3CCC4=CC(=O)C=C[C@]4(C)[C@@]3(F)C(=O)C[C@@]21C | -18.8% [at 35.3 µM] (inactive) | 
25 | CCCCCCCCN(C)CCCCCCCC | 4.43% (inactive) | 
26 | NS(=O)(=O)c1cc(C2(O)NC(=O)c3ccccc32)ccc1Cl (stereo not given) | 0.783% [at 35.3 µM] (inactive) | 
27 | O=C1C(CCS(=O)c2ccccc2)C(=O)N(c2ccccc2)N1c1ccccc1 (stereo not given) | 0.34% [at 35.3 µM] (inactive) | 
28 | C=CC(=O)OCCCCCC | 3.36% (inactive) | 
29 | NCC[C@H](O)C(=O)N[C@@H]1C[C@H](N)[C@@H](O[C@H]2O[C@H](CN)[C@@H](O)[C@H](O)[C@H]2O)[C@H](O)[C@H]1O[C@H]1O[C@H](CO)[C@@H](O)[C@H](N)[C@H]1O | -0.0333% [at 0.29 µM] (inactive) | 
30 | O=c1[nH]c2ccccc2c(=O)n1CCCl | 0.913% [at 35.3 µM] (inactive) | 
31 | NC(=O)CCCCC1CCSS1 (stereo not given) | 0.528% [at 35.3 µM] (inactive) | 
32 | c1ccc(SCCSc2ccccc2)cc1 | 3.45% (inactive) | 
33 | CC(O)CN(CCCN(C)C)CCCN(C)C (stereo not given) | 3.48% (inactive) | 
34 | NS(=O)(=O)c1cc2c(cc1C(F)(F)F)NC(Cc1ccccc1)NS2(=O)=O (stereo not given) | 0.379% [at 35.3 µM] (inactive) | 
35 | COc1cccc(OC)c1 | 2.56% (inactive) | 
36 | NC(=O)c1ncn([C@@H]2O[C@H](CO)[C@@H](O)[C@H]2O)c1O | 6.3% [at 35.3 µM] (inactive) | 
37 | NC(=O)c1c(Cl)cccc1Cl | 9.52% (inactive) | 
38 | CC(C)CCCCCCN | -0.0033% (inactive) | 
39 | CC/C=C\CCCCO | 6.34% (inactive) | 
40 | CCO[Si](CCCN=C=O)(OCC)OCC | -0.285% (inactive) | 
